Reference: PubChem BioAssay (Tox21)
Values without a mark were called inactive. Results filed as inconclusive are left out. A call without a number means that no potency is given here. The source made the active and inactive calls. Unless noted, calls come from the whole dose curve.

Columns and labels:
[1] = Nuclear factor erythroid 2-related factor 2/antioxidant responsive element (Nrf2/ARE) small molecule agonists: qHTS cell viability counter screen in human keratinocytes (AID 1919968; active = well fitted curve in the direction sought with a large enough effect in the repeat runs; an effect the other way counts as inactive or inconclusive; note: nearly all actives have a fitted effect of over 55% in size; note: potency is the fitted concentration of half-maximal effect)
How it was run: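 After a 5 h attachment period, ARE-reporter keratinocytes were dosed with compounds in DMSO and then cultured 23 h at 37 C. Cell viability came from CellTiter-Fluor signal read after a further 1 h.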

[2] = Nuclear factor erythroid 2-related factor 2/antioxidant responsive element (Nrf2/ARE) small molecule agonists: luciferase reporter gene qHTS assay in human keratinocytes (AID 1919969); note: nearly all actives have a fitted effect of over 35% in size; note: potency is the fitted concentration of half-maximal effect
[3] = target: Gonadotropin-releasing hormone receptor (Homo sapiens) (UniProt P30968); experiment: Human gonadotropin-releasing hormone receptor (GnRHR) small molecule agonists, calcium flux assay in GnRHR-HEK293 cells (AID 1920063); note: nearly all actives have a fitted effect of over 35% in size
How it was run: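 We seeded human GnRHR-expressing HEK293 cells for 18 hours, loaded them with calcium dye for an hour at 37 C, added test compounds, and recorded fluorescence intensity kinetically for three minutes.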

[4] = target: KiSS-1 receptor (Homo sapiens) (UniProt Q969F8); experiment: Human kisspeptin (KISS1R) small molecule agonists, calcium flux assay in KISS1R-HEK293 cells (AID 1920064; active = well fitted curve in the direction sought with a large enough effect in the repeat runs; an effect the other way counts as inactive or inconclusive)
How it was run: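 Kinetic calcium assay, 1 s sampling over 3 min at Ex/Em 480/540, in HEK293 cells engineered with human KISS1R; compounds delivered in DMSO after 1 h dye loading.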

[5] = G protein-coupled receptor (GPCR) small molecule agonists, calcium flux assay: HEK293 wild type cell line counter screen (AID 1920065)
How it was run: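 Calcium-sensitive dye, loaded 1 h at 37 C into cells cultured 18 h, reports compound-evoked calcium release as fluorescence (Ex/Em 480/540), measured over 3 min. Agonist mode; 15-point titrations, triplicate.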

[6] = p53 small molecule agonists, cell-based qHTS assay with human liver microsomes (AID 1963577)
How it was run: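 p53RE-bla cells, 4,000/well, compound added after 5 h, with human liver microsomes 0.5 mg/mL and NADPH 0.5 mg/mL final; 16 h at 37 C, then LiveBLAzer 2 h RT, fluorescence.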

[7] = p53 small molecule agonists, cell-based qHTS assay with rat liver microsomes (AID 1963578)
How it was run: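 p53RE-bla cells, 4,000/well, pre-incubated 5 h, then given compounds plus rat liver microsomes (0.5 mg/mL final) and NADPH (0.5 mg/mL final). Incubation 16 h at 37 C; beta-lactamase reporter read by LiveBLAzer fluorescence after 2 h at room temperature.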

[8] = p53 small molecule agonists, cell-based qHTS assay with human liver microsomes: qHTS cell viability counter screen (AID 1963579); note: nearly all actives have a fitted effect of over 45% in size
How it was run: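 p53RE-bla cells, 4,000/well, dosed 5 hours after plating, with human liver microsomes (0.5 mg/mL final) plus NADPH (0.5 mg/mL final), 16 hours at 37 C. Viability read as CellTiter-Glo luminescence after 30 min at room temperature.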

[9] = p53 small molecule agonists, cell-based qHTS assay: qHTS cell viability counter screen (AID 1963581); note: nearly all actives have a fitted effect of over 45% in size
How it was run: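 Following 5 h attachment, HCT-116 p53RE-bla cells took up compound for 16 h at 37 C; the reporter was read with B/G FRET substrate (2 h RT), and viability then via CellTiter-Glo ATP luminescence.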

[10] = p53 small molecule agonists, cell-based qHTS assay (AID 1963582; active = well fitted activation curve with a large enough effect in the signal ratio in the repeat runs, not every such curve was filed as active; the % refers to the signal ratio)
How it was run: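 In this cell-based concentration-response screen, a p53 response element drives beta-lactamase; cells received DMSO-borne compounds after 5 h culture and were incubated a further 16 h before FRET substrate development.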

[11] = target: 5-hydroxytryptamine receptor 2A (Homo sapiens) (UniProt P28223); experiment: 5-hydroxytryptamine receptor 2A (HTR2A) small molecule antagonists, cell-based qHTS assay (AID 1963586); note: nearly all actives have a fitted effect of over 45% in size; note: potency is the fitted concentration of half-maximal effect
How it was run: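 Antagonist-mode intracellular calcium assay: DOI (4 nM) added after 5 min compound pre-incubation at room temperature to dye-loaded HTR2A-CHO cells. Fluorescence followed for 3 min, sampled every second.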

[12] = target: 5-hydroxytryptamine receptor 2A (Homo sapiens) (UniProt P28223); experiment: 5-hydroxytryptamine receptor 2A (HTR2A) small molecule agonists, cell-based qHTS assay (AID 1963587); note: nearly all actives have a fitted effect of over 30% in size; note: potency is the fitted concentration of half-maximal effect
How it was run: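 CHO cells stably expressing human HTR2A, plated 18 h, loaded with calcium dye 1 h at 37 C. Agonist mode: compounds added and intracellular calcium fluorescence recorded kinetically for 2 min at 1 sec intervals.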

[13] = target: Muscarinic acetylcholine receptor M1 (Homo sapiens) (UniProt P11229); experiment: Cholinergic receptor muscarinic 1 (CHRM1) small molecule agonists, cell-based qHTS assay (AID 1963589); note: nearly all actives have a fitted effect of over 35% in size
How it was run: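 Measures agonist-induced intracellular calcium rise. Stable human CHRM1 CHO line, 1 h dye load at 37 C, compounds from DMSO, kinetic fluorescence read.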

[14] = cAMP Responsive Elements (CRE) small molecule agonists, cell-based qHTS assay (AID 1963590)
How it was run: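 A CRE-responsive beta-lactamase reporter in HEK 293T cells was used. Treatment ran 3 h at 37 C; detection used LiveBLAzer B/G FRET substrate for 2 h at room temperature.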

[15] = cAMP Responsive Elements (CRE) small molecule antagonists, cell-based qHTS assay (AID 1963591; active = well fitted inhibition curve with a large enough effect in the signal ratio in the repeat runs, not every such curve was filed as active; the % refers to the signal ratio)
How it was run: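 HEK293T cells carrying a CRE-driven beta-lactamase reporter receive compound and NKH477 (0.25 uM final) for 3 h. Fluorescence from LiveBLAzer B/G FRET substrate is read after 2 h at room temperature.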

[16] = target: Muscarinic acetylcholine receptor M1 (Homo sapiens) (UniProt P11229); experiment: Cholinergic receptor muscarinic 1 (CHRM1) small molecule antagonists, cell-based qHTS assay (AID 1963588); note: nearly all actives have a fitted effect of over 40% in size
How it was run: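 CHRM1-CHO calcium-flux assay, antagonist mode. Cells were seeded 18 h, dye-loaded 1 h at 37 C and given compound for 5 min at RT, then acetylcholine was added at 50nM. FDSS fluorescence was read 3 min; 15 concentrations, three runs.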

[17] = target: Beta-2 adrenergic receptor (Homo sapiens) (UniProt P07550); experiment: Adrenergic beta2 receptor (ADRB2) small molecule antagonists, cell-based qHTS assay (AID 1963592); note: series mostly up to about 92 µM; nearly all actives have a fitted effect of over 50% in size
How it was run: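 Cells (CHO, stable ADRB2 overexpression) incubated 18-20hr at 37C; compounds added from DMSO; agonist mix (1nM isoproterenol, 100uM IBMX, 25uM Ro-20-1724) added; 0.5hr RT; d2-cAMP and anti-cAMP-cryptate added; 1hr RT; 665/615 nm read.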

[18] = target: D(2) dopamine receptor (Homo sapiens) (UniProt P14416); experiment: Dopamine D2 receptor (DRD2) small molecule agonists, cell-based qHTS assay (AID 1963594); note: nearly all actives have a fitted effect of over 35% in size
How it was run: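 HEK293 cells stably expressing human DRD2, pre-treated with PDE inhibitor Ro20-1724 (0.1 mM final) and compound 10 min at room temperature, then stimulated with NKH477 (200nM […]) for 30 min. cAMP read by HTRF (665/620 nm).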

[19] = target: D(2) dopamine receptor (Homo sapiens) (UniProt P14416); experiment: Dopamine D2 receptor (DRD2) small molecule antagonists, cell-based qHTS assay (AID 1963595; active = well fitted inhibition curve with a large enough effect in the signal ratio in the repeat runs, with a control signal flat; the % refers to the signal ratio)
How it was run: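 Stable D2 receptor HEK293 line, 24 h after seeding. Compound preincubated 10 min, then quinpirole (12 nM) with forskolin analogue NKH477 (200 nM), 30 min, room temperature. Detection by time-resolved FRET of cAMP.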

Chain of Gonadotropin-releasing hormone receptor (Homo sapiens) (P30968 whole entry, looked up): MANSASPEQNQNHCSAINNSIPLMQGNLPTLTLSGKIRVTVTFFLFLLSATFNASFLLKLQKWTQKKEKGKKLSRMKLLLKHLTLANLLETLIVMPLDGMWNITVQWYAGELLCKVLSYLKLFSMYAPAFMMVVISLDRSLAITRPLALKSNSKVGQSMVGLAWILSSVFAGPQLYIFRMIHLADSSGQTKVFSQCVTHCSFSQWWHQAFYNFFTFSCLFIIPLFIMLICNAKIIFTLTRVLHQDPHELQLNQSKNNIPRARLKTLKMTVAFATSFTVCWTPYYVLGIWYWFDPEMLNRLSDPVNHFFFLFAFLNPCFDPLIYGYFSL
Chain of 5-hydroxytryptamine receptor 2A (Homo sapiens) (P28223 whole entry, looked up): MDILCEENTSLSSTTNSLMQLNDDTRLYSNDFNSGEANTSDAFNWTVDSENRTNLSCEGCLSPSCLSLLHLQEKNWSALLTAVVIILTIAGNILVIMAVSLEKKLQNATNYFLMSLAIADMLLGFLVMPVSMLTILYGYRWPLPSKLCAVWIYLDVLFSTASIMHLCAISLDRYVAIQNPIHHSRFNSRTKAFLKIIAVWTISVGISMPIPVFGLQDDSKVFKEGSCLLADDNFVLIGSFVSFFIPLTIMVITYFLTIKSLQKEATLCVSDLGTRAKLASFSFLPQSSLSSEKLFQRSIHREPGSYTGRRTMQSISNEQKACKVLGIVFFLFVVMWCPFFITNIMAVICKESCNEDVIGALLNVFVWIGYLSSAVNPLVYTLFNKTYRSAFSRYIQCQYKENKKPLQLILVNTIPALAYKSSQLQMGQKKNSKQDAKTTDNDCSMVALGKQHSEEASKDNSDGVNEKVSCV
Chain of Muscarinic acetylcholine receptor M1 (Homo sapiens) (P11229 whole entry, looked up): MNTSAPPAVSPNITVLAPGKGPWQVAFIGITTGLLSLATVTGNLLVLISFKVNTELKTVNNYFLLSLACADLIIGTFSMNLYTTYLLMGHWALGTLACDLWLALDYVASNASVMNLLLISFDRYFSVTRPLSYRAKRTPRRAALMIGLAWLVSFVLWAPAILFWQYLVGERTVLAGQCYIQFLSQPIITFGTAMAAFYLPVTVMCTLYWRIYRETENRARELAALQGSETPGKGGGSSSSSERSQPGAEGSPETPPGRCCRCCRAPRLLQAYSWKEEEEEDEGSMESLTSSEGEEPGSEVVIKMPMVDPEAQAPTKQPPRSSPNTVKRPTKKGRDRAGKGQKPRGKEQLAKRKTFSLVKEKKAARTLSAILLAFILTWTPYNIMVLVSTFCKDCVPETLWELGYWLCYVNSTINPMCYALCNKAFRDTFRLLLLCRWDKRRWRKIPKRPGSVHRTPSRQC
Chain of Beta-2 adrenergic receptor (Homo sapiens) (P07550 whole entry, looked up): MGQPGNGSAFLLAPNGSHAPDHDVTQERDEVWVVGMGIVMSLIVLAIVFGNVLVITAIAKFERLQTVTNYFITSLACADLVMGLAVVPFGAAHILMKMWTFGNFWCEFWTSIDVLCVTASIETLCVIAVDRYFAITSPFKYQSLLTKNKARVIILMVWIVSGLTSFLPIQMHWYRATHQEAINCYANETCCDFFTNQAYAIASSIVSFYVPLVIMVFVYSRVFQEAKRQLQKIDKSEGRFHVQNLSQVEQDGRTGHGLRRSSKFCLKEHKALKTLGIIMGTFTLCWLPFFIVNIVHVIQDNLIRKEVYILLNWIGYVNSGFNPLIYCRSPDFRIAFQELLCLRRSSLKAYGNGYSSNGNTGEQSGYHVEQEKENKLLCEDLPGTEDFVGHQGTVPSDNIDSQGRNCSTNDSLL
Chain of KiSS-1 receptor (Homo sapiens) (Q969F8 whole entry, looked up): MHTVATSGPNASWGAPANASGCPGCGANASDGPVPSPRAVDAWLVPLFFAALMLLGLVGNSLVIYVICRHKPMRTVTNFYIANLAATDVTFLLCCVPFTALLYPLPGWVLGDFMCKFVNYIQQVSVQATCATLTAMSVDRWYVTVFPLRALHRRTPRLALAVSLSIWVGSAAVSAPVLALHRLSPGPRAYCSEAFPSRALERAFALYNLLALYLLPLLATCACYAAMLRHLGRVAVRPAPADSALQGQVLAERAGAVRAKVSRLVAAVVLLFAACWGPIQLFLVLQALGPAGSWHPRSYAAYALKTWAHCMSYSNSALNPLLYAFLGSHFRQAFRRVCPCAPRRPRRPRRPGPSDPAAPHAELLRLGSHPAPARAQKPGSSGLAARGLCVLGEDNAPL
Chain of D(2) dopamine receptor (Homo sapiens) (P14416 whole entry, looked up): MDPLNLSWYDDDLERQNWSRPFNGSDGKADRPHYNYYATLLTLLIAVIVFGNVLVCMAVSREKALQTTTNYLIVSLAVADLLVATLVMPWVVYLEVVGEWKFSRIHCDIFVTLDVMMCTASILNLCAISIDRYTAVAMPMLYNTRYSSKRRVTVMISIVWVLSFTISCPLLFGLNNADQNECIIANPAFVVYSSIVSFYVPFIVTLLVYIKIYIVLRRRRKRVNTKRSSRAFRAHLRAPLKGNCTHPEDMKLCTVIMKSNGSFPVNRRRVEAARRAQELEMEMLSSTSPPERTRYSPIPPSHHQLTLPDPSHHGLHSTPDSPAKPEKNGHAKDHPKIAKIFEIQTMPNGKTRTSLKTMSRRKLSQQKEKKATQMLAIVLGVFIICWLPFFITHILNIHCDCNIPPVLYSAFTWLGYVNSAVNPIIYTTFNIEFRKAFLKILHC

Structure (SMILES) | Potency [1] | Potency [2] | Potency [3] | Potency [4] | Potency [5] | Potency [6] | Potency [7] | Potency [8] | Potency [9] | Potency [10] | Potency [11] | Potency [12] | Potency [13] | Potency [14] | Potency [15] | Potency [16] | Potency [17] | Potency [18] | Potency [19]
O=C(NC(=O)c1ccccc1Cl)Nc1ccc(OC(F)(F)F)cc1 | inactive | inactive | inactive | inactive | inactive | inactive | inactive | inactive | inactive | inactive | inactive | inactive | inactive | inactive | inactive |  |  |  | 
NNC(N)=S | 16 µM (active) | 21.7 µM (active) | inactive | inactive | inactive | inactive | inactive | inactive | inactive | inactive | inactive | inactive | inactive | inactive | inactive | inactive | inactive | inactive | inactive
CCCC(C)(COC(N)=O)COC(=O)NC(C)C (stereo not given) | inactive | inactive | inactive | inactive | inactive | inactive | inactive | inactive | inactive | inactive | inactive | inactive |  | inactive | inactive | inactive | inactive | inactive | inactive
Nc1c(Cl)c(Cl)nc(C(=O)O)c1Cl | inactive | inactive | inactive | inactive | inactive | inactive | inactive | inactive | inactive |  | inactive | inactive | inactive |  | inactive | inactive | inactive | inactive | inactive
CN(C)N=O | inactive | inactive | inactive | inactive | inactive | inactive | inactive | inactive |  | inactive | inactive |  | inactive | inactive | inactive | inactive | inactive | inactive | inactive
CN(CCCC(=O)c1cccnc1)N=O | inactive | inactive | inactive | inactive | inactive | inactive | inactive | inactive | inactive | inactive | inactive | inactive | inactive | inactive |  | inactive | inactive | inactive | inactive
COC(=O)[C@@H](N)CCCN/C(N)=N/[N+](=O)[O-] | inactive | inactive | inactive | inactive | inactive | inactive | inactive | inactive |  | inactive | inactive | inactive | inactive | inactive | inactive | inactive | inactive | inactive | inactive
NC(=O)OCCCc1ccccc1 | inactive | inactive | inactive | inactive | inactive | inactive | inactive | inactive | inactive | inactive | inactive | inactive | inactive | inactive | inactive | inactive | inactive |  | inactive
c1ccc(N2CCNCC2)cc1 | inactive | inactive | inactive | inactive | inactive | inactive | inactive | inactive |  | inactive | 0.818 µM (active) | 0.601 µM (active) |  | inactive | inactive | inactive | inactive | inactive | inactive
C=C(C)C#N | inactive | inactive | inactive | inactive | inactive | inactive | inactive | inactive | inactive | inactive | inactive | inactive | inactive | inactive | inactive | inactive | inactive | inactive | inactive
CN(N=O)C(N)=O | inactive | inactive | inactive | inactive | inactive | inactive | inactive | inactive | inactive | inactive | inactive |  | inactive | inactive | inactive | inactive |  | inactive | 
O=C(O)CCCc1ccc(N(CCCl)CCCl)cc1 | inactive | inactive | inactive | inactive | inactive | inactive | inactive | inactive | inactive | inactive |  |  |  | inactive | inactive |  | inactive | inactive | inactive
C#CCO | inactive | inactive | inactive | inactive | inactive | inactive | inactive | inactive | inactive | inactive | inactive | inactive | inactive | inactive | inactive | inactive |  |  | inactive
CCCSC(=O)Cl | inactive | inactive | inactive | inactive | inactive | inactive | inactive | inactive | inactive | inactive | inactive | inactive | inactive | inactive | inactive | inactive |  | inactive | inactive
O=C(O)COc1ccc(Cl)cc1Cl | inactive | inactive | inactive | inactive | inactive | inactive | inactive | inactive | inactive | inactive | inactive | inactive | inactive |  | inactive | inactive | inactive | inactive | inactive
